Assay in all cases: DAPPL (digital affinity profiling via proximity ligation, sequencing); 10 mM Tris-HCl pH 7.5, 50 mM NaCl, 1 mM DTT, 4% glycerol, room temperature, 30 min; GST-TFs on glutathione beads, 16-mer random dsDNA library, 0.1% formaldehyde crosslink after washing; high values mean tight binding
Holding throughout (conditions): protein: recombinant; tags: N-terminal GST; dsDNA, one strand shown

One assay deals with T1, FLI1 (Homo sapiens, UniProt Q01543 1-452).
T1 sequence: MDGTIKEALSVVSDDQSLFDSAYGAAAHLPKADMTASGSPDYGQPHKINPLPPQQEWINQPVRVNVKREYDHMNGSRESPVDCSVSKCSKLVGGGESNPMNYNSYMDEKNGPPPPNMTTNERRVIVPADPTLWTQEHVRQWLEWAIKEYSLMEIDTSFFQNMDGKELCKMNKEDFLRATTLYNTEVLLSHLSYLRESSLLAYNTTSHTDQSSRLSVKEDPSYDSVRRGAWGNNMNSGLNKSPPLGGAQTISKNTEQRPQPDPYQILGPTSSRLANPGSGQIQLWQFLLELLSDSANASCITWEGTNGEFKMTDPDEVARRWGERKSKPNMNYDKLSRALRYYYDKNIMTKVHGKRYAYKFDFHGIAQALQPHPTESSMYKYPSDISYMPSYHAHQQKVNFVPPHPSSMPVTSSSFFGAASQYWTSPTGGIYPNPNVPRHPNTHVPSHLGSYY
In short, it runs like this: (§1)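 Human transcription factors were made in yeast as GST fusions, captured on glutathione beads and barcoded with DNA. With a tag-only sample included, the pool was incubated with 200 nmole of a random double-stranded 16-mer DNA library in Tris/NaCl/DTT/glycerol buffer at room temperature for 30 min, then crosslinked with 0.1% formaldehyde after washing, ligated by proximity, amplified and sequenced. For binding signal, each hexamer's read frequency for a factor is divided by its frequency for the tag-only sample.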

For the next assay, the target named is T2, ELK1 (Homo sapiens, UniProt P19419 1-428).
T2 sequence: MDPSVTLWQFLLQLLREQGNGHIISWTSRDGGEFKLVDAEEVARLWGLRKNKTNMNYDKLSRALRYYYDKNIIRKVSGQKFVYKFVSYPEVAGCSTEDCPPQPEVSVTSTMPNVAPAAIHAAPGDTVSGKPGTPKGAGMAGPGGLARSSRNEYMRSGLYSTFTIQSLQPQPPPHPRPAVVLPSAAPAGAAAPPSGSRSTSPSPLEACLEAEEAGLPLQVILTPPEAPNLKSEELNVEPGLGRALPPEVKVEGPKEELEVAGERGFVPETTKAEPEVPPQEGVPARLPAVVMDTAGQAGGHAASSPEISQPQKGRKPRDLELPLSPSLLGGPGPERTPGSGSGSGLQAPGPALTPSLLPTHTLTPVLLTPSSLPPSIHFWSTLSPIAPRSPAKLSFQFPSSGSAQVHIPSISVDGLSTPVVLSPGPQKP
In outline: as §1

A further assay addresses T3, GABPA (Homo sapiens, UniProt Q06546 1-454).
T3 sequence: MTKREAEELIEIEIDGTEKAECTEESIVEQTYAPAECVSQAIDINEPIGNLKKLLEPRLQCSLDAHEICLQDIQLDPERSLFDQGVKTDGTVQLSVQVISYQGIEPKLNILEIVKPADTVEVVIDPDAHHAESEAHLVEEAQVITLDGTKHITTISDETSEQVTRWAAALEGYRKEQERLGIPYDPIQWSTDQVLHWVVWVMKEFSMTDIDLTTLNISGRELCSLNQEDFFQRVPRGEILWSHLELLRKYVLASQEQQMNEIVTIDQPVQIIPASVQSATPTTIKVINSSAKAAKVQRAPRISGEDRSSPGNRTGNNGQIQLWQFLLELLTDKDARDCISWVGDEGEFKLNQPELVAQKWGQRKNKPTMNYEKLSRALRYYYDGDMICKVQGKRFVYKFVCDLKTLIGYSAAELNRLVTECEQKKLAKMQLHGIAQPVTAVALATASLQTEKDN
In outline:
as §1

The next assay has as its target T4, ERG (Homo sapiens, UniProt P11308 1-479).
T4 sequence: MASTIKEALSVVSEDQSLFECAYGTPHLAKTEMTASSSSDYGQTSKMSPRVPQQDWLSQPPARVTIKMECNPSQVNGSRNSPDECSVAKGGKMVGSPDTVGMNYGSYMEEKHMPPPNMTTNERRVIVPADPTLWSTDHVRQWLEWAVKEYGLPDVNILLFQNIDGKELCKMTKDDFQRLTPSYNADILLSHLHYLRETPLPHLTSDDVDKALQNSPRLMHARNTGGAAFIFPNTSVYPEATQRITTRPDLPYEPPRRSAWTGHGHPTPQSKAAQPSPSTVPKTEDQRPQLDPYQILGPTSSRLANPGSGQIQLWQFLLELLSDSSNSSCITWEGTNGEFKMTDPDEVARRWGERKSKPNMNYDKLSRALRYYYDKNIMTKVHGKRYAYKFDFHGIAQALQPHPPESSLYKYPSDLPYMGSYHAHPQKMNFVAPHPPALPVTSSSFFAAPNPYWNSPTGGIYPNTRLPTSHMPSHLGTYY
In short, it runs like this: as §1

The target of another assay is ELF1 (Homo sapiens, UniProt P32519 1-619). In short, it runs like this:
as §1

Another assay addresses T5, EHF (Homo sapiens, UniProt Q9NZC4 1-300).
T5 sequence: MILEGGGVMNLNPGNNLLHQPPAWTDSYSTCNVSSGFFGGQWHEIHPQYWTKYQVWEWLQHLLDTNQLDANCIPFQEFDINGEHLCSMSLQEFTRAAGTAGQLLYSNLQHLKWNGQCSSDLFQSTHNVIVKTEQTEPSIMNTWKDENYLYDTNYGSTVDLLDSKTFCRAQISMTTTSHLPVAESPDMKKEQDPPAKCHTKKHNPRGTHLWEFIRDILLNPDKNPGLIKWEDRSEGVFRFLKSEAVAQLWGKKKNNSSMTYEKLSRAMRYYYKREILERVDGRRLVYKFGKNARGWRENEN
In outline: as §1

The next assay has as its target SPIB (Homo sapiens, UniProt Q01892 1-262). In short, it runs like this:
as §1

The target in another assay is T6, ELK3 (Homo sapiens, UniProt P41970 1-407).
T6 sequence: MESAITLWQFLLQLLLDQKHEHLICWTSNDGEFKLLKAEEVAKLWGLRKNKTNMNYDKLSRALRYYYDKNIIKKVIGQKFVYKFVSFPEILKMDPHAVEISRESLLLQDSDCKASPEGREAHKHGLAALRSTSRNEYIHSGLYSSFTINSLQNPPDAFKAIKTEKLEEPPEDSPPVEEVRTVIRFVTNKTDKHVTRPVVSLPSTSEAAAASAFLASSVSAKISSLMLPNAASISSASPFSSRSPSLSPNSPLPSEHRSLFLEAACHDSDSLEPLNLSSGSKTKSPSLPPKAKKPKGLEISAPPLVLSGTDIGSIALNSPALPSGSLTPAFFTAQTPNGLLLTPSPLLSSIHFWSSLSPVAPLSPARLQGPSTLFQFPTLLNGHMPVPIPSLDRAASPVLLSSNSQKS
In outline:
as §1

A further assay concerns the target T7, SPIC (Homo sapiens, UniProt Q8N5J4 1-248).
T7 sequence: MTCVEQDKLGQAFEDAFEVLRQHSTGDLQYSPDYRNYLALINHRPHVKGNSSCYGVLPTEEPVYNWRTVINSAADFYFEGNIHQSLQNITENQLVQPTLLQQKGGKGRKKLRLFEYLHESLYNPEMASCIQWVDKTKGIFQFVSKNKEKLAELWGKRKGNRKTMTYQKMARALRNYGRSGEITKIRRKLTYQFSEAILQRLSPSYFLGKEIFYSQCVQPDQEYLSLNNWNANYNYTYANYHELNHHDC
In outline: as §1

The next assay deals with ELF4 (Homo sapiens, UniProt Q99607 1-663). In short, it runs like this: as §1
Sequence of ELF4 (Q99607 whole entry): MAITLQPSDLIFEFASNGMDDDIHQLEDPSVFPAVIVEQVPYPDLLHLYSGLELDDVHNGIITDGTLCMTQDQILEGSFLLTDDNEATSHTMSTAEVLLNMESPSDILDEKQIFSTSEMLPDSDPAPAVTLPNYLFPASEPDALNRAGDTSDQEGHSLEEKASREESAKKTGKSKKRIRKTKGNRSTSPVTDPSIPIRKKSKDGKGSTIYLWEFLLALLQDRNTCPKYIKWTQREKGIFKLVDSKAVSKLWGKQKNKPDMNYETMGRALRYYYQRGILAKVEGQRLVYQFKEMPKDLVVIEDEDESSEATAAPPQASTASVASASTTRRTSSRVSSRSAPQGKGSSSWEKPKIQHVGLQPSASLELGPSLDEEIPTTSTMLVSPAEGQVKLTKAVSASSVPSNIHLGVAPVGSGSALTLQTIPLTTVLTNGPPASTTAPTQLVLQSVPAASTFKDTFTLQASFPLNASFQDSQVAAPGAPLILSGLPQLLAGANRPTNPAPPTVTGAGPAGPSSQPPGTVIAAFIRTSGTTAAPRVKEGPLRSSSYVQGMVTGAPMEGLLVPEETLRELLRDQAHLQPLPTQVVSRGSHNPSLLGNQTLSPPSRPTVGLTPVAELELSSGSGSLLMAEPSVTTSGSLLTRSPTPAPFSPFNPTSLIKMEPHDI

Sequence of ELF1 (P32519 whole entry): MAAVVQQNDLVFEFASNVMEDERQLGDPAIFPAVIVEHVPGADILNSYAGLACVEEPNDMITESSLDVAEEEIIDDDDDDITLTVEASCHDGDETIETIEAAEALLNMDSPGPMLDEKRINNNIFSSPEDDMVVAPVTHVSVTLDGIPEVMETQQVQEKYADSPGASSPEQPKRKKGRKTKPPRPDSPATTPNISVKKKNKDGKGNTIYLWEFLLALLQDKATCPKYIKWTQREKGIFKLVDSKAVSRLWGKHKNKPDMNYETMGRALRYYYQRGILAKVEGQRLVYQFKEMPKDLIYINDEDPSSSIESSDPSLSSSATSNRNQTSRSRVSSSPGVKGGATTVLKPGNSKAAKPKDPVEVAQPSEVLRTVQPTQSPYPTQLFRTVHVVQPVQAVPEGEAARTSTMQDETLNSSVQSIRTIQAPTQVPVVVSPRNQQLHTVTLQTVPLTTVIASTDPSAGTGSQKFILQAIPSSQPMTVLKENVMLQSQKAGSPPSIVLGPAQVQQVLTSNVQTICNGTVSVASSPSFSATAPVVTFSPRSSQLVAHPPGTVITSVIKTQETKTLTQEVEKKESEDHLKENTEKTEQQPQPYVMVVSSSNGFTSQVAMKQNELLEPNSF
Sequence of SPIB (Q01892 whole entry): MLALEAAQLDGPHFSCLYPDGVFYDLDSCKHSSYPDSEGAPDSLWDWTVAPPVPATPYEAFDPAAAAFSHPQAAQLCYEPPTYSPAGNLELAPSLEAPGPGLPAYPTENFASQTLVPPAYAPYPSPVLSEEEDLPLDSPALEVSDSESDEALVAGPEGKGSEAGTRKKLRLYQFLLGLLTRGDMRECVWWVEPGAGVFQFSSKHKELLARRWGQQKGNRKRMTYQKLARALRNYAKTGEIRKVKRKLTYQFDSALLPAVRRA

For the sequence TACAGC, the binding signal was 1.06 fold enrichment (6-mer frequency, TF over GST control) in the assay with FLI1; 1.01 fold enrichment (6-mer frequency, TF over GST control) with ELK1; 1.07 fold enrichment (6-mer frequency, TF over GST control) in the assay with GABPA; 1.06 fold enrichment (6-mer frequency, TF over GST control) with ERG; 1.13 fold enrichment (6-mer frequency, TF over GST control) with ELF1; 1.06 fold enrichment (6-mer frequency, TF over GST control) in the assay with EHF. Besides, the binding signal in the assay with SPIB was 1.04 fold enrichment (6-mer frequency, TF over GST control); with ELK3 it was 1.06 fold enrichment (6-mer frequency, TF over GST control); with SPIC, 1.02 fold enrichment (6-mer frequency, TF over GST control); with ELF4, 1.13 fold enrichment (6-mer frequency, TF over GST control).

These data come from paper PMC7862700, “An all-to-all approach to the identification of sequence-specific readers for epigenetic DNA modifications on cytosine”.
